# Results published in PubChem BioAssay AID1053126 (Broad Institute, 2014).
# Measured potencies and affinities stand elsewhere. The source made the active and inactive calls.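 Rule for the calls: active = cell killing with a fitted half-effect concentration at or below twice the top valid dose; inconclusive = flat curve with 30 to 70 percent drop, or poor fit; inactive = the rest.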
# Assay: HEK293T cell cytotoxicity, dose response, cytotoxicity control, ATP luminescence, cherry-pick, set 6 (AID 1053126)
# Conditions: HEK293T viability, CellTiter-Glo ATP luminescence, 72 h; series mostly up to 26 µM
row,Structure (SMILES),outcome
1,Nc1cccc2c1C(=O)N(c1ccccc1)C2=O,inactive
2,Cc1cc(C)nc(SCC(=O)Nc2ccc(S(=O)(=O)Nc3onc(C)c3C)cc2)n1,inactive
3,Cc1cc(=O)oc2cc(OC(=O)c3cncc(Br)c3)ccc12,inactive
4,Cc1nc2ccccc2c2oc(C(=O)NCCCN3CCC(C)CC3)cc12,inactive
5,O=c1[nH]c2ccccc2nc1/C=C/c1ccccc1,inactive
6,Cc1ccc(-n2c(C)cc(/C=N/NC(=O)Cn3c4ccccc4c(=O)c4ccccc43)c2C)cc1,inactive
7,O=C(c1ccc(F)cc1)C1CCN(C(=O)Nc2ccccc2Cl)CC1,inactive
8,C[C@H](NC(=O)c1nc[nH]c1C(=O)N[C@@H](Cc1ccccc1)C(=O)OC(C)(C)C)C(=O)OCc1ccccc1,inactive
9,Cn1cnc(S(=O)(=O)Nc2ccc(OC(F)(F)F)cc2)c1,inactive
10,Fc1ccc(-c2nc3ccccn3c2NCc2ccc3c(c2)OCO3)cc1,inactive
11,O=C(O)C1=CC[C@@H](c2ccc(Cl)cc2)N(S(=O)(=O)c2ccc(Cl)cc2)[C@H]1c1ccc(F)cc1,inactive
12,Cc1c(O)ccc2cc(S(=O)(=O)c3ccccc3)c(=O)oc12,inactive
13,COc1ccc(Cn2nnnc2C(CC(C)C)N2CCC(C(N)=O)CC2)cc1 (centres undefined),inactive
14,CCC(C)NC(=S)N1CCN(Cc2ccc3c(c2)OCO3)CC1 (centres undefined),inactive
15,O=C(O)[C@@H]1CCCN1S(=O)(=O)c1cccc(S(=O)(=O)N2CCC[C@H]2C(=O)O)c1,inactive
16,Cc1ccc(S(=O)(=O)CCC(=O)OCC(=O)Nc2cccc(S(=O)(=O)N3CCCCC3)c2)cc1,inactive
17,CCOC(=O)c1c(C)n(C)c2ccc(OCC(O)CN3CCC(C)CC3)cc12 (centres undefined),inactive
18,Cn1cc(C(c2ccccc2OCC(=O)O)c2cn(C)c3ccccc23)c2ccccc21,inactive
19,CCc1ccccc1S(=O)(=O)Cc1ccc(C(=O)N2CCN(c3ccccc3OC)CC2)o1,inactive
